Sampled rows, rich in hits. Any-hit rate of the full collection: about 2.1%.
aSyn 5UTR inh: MLPCN primary screen, SNCA 5' untranslated region; alpha-synuclein 5'UTR reporter, inhibitor activity; inhibition, % (tested at 7.5 µM); AID 1813, 2009; actives 0.82% (n = 300,000); in the data active = inhibition above about 60%;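 also: H4 neuroglioblastoma cells stably carrying SNCA 5'UTR luciferase fusion; 0% = DMSO wells and 100% = positive control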
IEC-6 cytotox: cytotoxicity in IEC-6 intestinal epithelial cells, primary screen, cytotoxicity control for KLF5 inhibitor project, cell-based, luminescence. inhibition, % at 5 µM. IEC-6 cytotoxicity, luminescence viability. AID 1825, 2009. actives 0.78% (n = 290,000); in the data active = inhibition above about 22%;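 also: 0% = plate median of test compound wells and 100% = cytotoxic reference compound wells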
BaF3 parental: parental Ba/F3 cell viability inhibition, counter-screen for JAK2V617F inhibitor project, murine pro-B, CellTiter-Glo luminescence. CellTiter-Glo ATP luminescence. inhibition, % at 5.6 µM. actives 1.1% (n = 220,000). AID 1486, 2009;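 active = inhibition above a per-campaign cutoff, the mean inhibition of all tested compounds plus 3 SD, cut at about 27% in these data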;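 also: 0% = DMSO wells and 100% = JAK Inhibitor I control wells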
KLF5 inhibitor: KLF5 expression inhibitors, primary screen, DLD-1 cells, luminescence | DLD-1 KLF5 promoter-luciferase reporter | inhibition, % at 5 µM | actives 0.23% (n = 290,000);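 active = inhibition above a per-plate limit of that plate's mean compound inhibition plus 3 SD, cut at about 60% in these data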;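 also: 0% = DMSO wells and 100% = LY294002 at 200 µM; higher means less KLF5 promoter-driven luciferase light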
APP 5UTR inh: inhibitors of APP translation via 5'UTR reporter, primary screen, APP 5'UTR luciferase, SH-SY5Y cells. actives 0.82% (n = 190,000). SH-SY5Y APP 5'UTR-luciferase reporter, luminescence. AID 1285, 2008. inhibition, % at 2 µM;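 active = inhibition above a set limit, derived from the sample mean plus 3 SD, cut at about 45% in these data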
Ba/F3 V617F tox: reduced viability of JAK2V617F-dependent Ba/F3 cells, primary screen, JAK2V617F inhibitor project, cell-based, Ba/F3 EpoR-JAK2V617F, luminescence; ATP luminescence; inhibition, % at 5.6 µM; actives 1.1% (n = 220,000); AID 1446, 2008;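 active = inhibition above the campaign mean plus 3 SD over all tested compounds, cut at about 24% in these data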;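 also: cytokine-independent growth of Ba/F3 cells driven by EpoR plus mutant JAK2; 0% = DMSO-treated cells and 100% = JAK inhibitor I control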
* marks the source's active call; other numbers are inactive results; ? = inconclusive; . = no result given.

SMILES | aSyn 5UTR inh | IEC-6 cytotox | BaF3 parental | KLF5 inhibitor | APP 5UTR inh | Ba/F3 V617F tox
CCN(Cc1ccccc1)C(=O)CN1C(=O)NC(CC)(c2ccc(F)cc2)C1=O (configuration not stated) | 7 | 2 | . | -7 | . | .
O=c1c2c(nc3c(-c4cccc5ccccc45)c[nH]n13)CCC2 | -17 | -3 | 6 | -17 | 9 | 2
Oc1ccc(CN2CCCCC2)c2cccnc12 | ? | 2 | 62* | 14 | 88* | 86*
COc1cc2c(cc1NC(=O)COc1ccc3ccccc3c1)oc1ccccc12 | 4 | 0 | 4 | -2 | 46* | 2
Cc1nc(-n2[nH]c3c(c2=O)CCCC3)[nH]c(=O)c1Cc1ccccc1 | 90* | -5 | 6 | -35 | 5 | 0
CCOC(=O)/C(=N/Nc1ccc(C)cc1)S(=O)(=O)c1ccc(Cl)cc1 | -142 | 4 | 6 | 1 | 63* | -1
CN(C)c1ccc(/C=C/c2nc3ccccc3s2)cc1 | 81* | 0 | 1 | 53 | -14 | 1
CCCC(=O)N1CCN(c2ccc(NC(=O)c3ccc(Br)o3)cc2)CC1 | -59 | -4 | 5 | -24 | -7 | -1
Cc1ccccc1C(=O)NCCCNC(=O)c1ccccc1C | -8 | . | . | . | . | .
Cc1cccc(C)c1Nc1nc2ccccc2o1 | 8 | -4 | 0 | 18 | 0 | -4
Cc1ccc[n+](CC(=O)/C=C2\N(C)c3ccccc3C2(C)C)c1 | -6 | 6 | 54* | 6 | 15 | 51*
CCC(=O)NC(c1ccc(C)cc1)c1cc([N+](=O)[O-])c2cccnc2c1O (configuration not stated) | 64* | 1 | 9 | -1 | 26 | 3
O=C(COc1ccccc1)NCc1ccccc1 | -12 | -2 | -2 | -26 | 1 | -4
O=C(c1ccc(CS(=O)c2ccccc2Cl)o1)N1CCOCC1 (configuration not stated) | 13 | -4 | . | -3 | . | .
Nc1ccc(C(=O)N/N=C/c2cn(Cc3cccc(F)c3)c3ccccc23)cc1 | 70* | 6 | . | -28 | . | .
CN(C)CCCN(C(=O)/C=C/c1cccs1)c1nc2ccc(F)cc2s1 | -14 | 0 | 13 | -10 | -31 | 6
CN1/C(=C/C(=S)NC(=O)C2(C)CC2(Cl)Cl)C(C)(C)c2ccccc21 (configuration not stated) | 1 | -9 | 58* | -20 | -35 | 20
COc1ccc(OC)c(-c2cc(C(=O)N/N=C(\C)c3cccnc3)c3ccccc3n2)c1 | 12 | 8 | . | 0 | . | .
CCOc1ccc(CCNC(=O)CN2C(=O)NC3(CCCCC3)C2=O)cc1OCC | 10 | . | . | . | . | .
CC1CCC(NC(=O)CCS(=O)(=O)c2ccc3c(c2)NC(=O)C(C)S3)CC1 (configuration not stated) | -2 | -6 | . | -47 | . | .
Cc1cccc(-c2nnc3n2N=C(c2ccccc2)CS3)c1 | 63* | 1 | 4 | -16 | -6 | -1
Cc1cc(C)n(-c2nc(NCCN(C)C)c3c4c(sc3n2)CCCC4)n1 | 116* | 10 | -4 | -25 | . | 4
O=C(CCCN1C(=O)/C(=C\c2ccccc2)SC1=S)Nc1ccc(C(=O)O)cc1 | 22 | 9 | . | 14 | . | .
CCOc1ccccc1-n1nnnc1SCC(=O)Nc1cc(C)on1 | -11 | 4 | 39* | 2 | -6 | -5
Cc1ccc(C)c(S(=O)(=O)c2c(C)cc(C)[nH]c2=O)c1 | 5 | 4 | . | -9 | . | .
SMILES | aSyn 5UTR inh | IEC-6 cytotox | BaF3 parental | KLF5 inhibitor | APP 5UTR inh | Ba/F3 V617F tox
CCCCNc1nc2c(c(=O)n(C)c(=O)n2C)n1CCC | 14 | . | . | . | . | .
O=[N+]([O-])c1ccc(C[n+]2cccc3ccccc32)cc1 | 10 | 4 | -1 | -17 | -20 | 0
CCOc1ccccc1C(=O)Nc1c[nH]c(=O)[nH]c1=O | 62* | 4 | . | -32 | . | .
CCCOc1ccc(/C=N/NC(=S)Nc2ccccc2[N+](=O)[O-])c(O)c1 | 101* | -1 | 4 | 35 | 46* | -3
Nc1ccc(OC(=O)Nc2ccc(O)cc2)cc1 | 91* | 6 | 3 | 8 | . | 0
Cn1c(=O)[nH]c2cc3ccccc3cc21 | 62* | 0 | 7 | -5 | 7 | 0
Cc1ccccc1C(=O)Nc1nnc(-c2ccco2)s1 | 65* | -2 | -1 | -137 | -141 | -1
CCOc1cc(N2CCOCC2)c(OCC)cc1NC(=O)COc1ncnc2ccccc12 | 24 | 2 | 3 | -34 | 17 | 0
CN(C)CCCN(C(=O)c1ccc(S(=O)(=O)N2CCc3ccccc3C2)cc1)c1nc2ccc(F)cc2s1 | 99* | 2 | . | -21 | . | .
COc1ccc(-n2c(SCC#N)nc3c(sc(=S)n3-c3ccccc3)c2=O)c(OC)c1 | 17 | 1 | . | -44 | . | .
O=C(N/N=C\c1ccc(-c2ccc([N+](=O)[O-])cc2)o1)c1ccc2c(c1)OCO2 | 4 | -5 | 4 | 11 | 6 | -5
CCOc1ccc(/C=C2\SC(=S)N(CCCC(=O)NCCCN3CCOCC3)C2=O)cc1 | 84* | 0 | . | 0 | . | .
COc1ccc(-n2c(-c3ccc(Br)cc3)c[n+]3c2CCc2ccccc2-3)cc1 | -91 | 15 | 78* | -8 | -2 | 88*
O=C(Nc1ccc(Oc2c(F)c(F)c(F)c(F)c2F)cc1)OC1CCN2Cc3ccccc3N=C12 (configuration not stated) | 104* | 0 | -6 | -11 | . | -2
CC(C)C(=O)Nc1ccc(C(=O)N/N=C/c2cc(Br)cc(Br)c2O)cc1 | 8 | 0 | 5 | -36 | 46* | 3
CNC(=O)COc1ccc(S(=O)(=O)Nc2ccc(OC)cc2)cc1 | -22 | 5 | 90* | -4 | -42 | 1
O=C(c1cc([N+](=O)[O-])ccc1N1CCOCC1)N1CCOCC1 | -12 | 2 | 5 | -18 | -3 | 3
COc1ccc(OC)c(NC(=O)CN(c2ccc(C)cc2)S(=O)(=O)c2c(C)noc2C)c1 | 12 | -1 | 0 | 10 | -10 | -1
CN(Cc1ccccc1F)C(=O)COc1ccc(C(=O)c2ccccc2)cc1 | 4 | 6 | . | -5 | . | .
Cc1ccc(NC(=O)Cn2nnc(-c3ccccc3NC(=O)c3cccs3)n2)cc1 | 67* | 7 | 5 | -14 | -14 | 0
Cc1ccc(C)c(OCC(=O)Nc2c[nH]c(=O)[nH]c2=O)c1 | 81* | -2 | 3 | -3 | 0 | -2
Brc1ccc(-c2noc(-c3ccccn3)n2)o1 | -2 | 1 | . | -92 | . | .

Screening data: PubChem, several laboratories
